Test results taken from PubChem BioAssay AID493169 (National Center for Advancing Translational Sciences (NCATS), 2011).
Records with an inconclusive call do not appear. Values without a mark were called inactive. Active and inactive are the calls of the source. Calls follow the shape of the dose curve; as a rule, active = well fitted inhibition curve with a large enough effect; inconclusive = small, poorly fitted or top-dose-only effect; inactive = flat fitted curve, though single readings scatter.

Assay: CHOP2 Reporter Counterscreen Assay for Inhibitors of Ubiquitin-specific Protease USP2a;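 also: activated enterokinase alone at 50 pM in a cell-free format rather than USP2a or CHOP2; nearly all actives have a fitted effect of over 55% in size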
Conditions: purified enterokinase, fluorogenic substrate, 485/531 nm; series mostly up to 38.3 µM; activity change, negative = inhibition: at the top concentration
Outline: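 Cell-free counterscreen with pre-activated enterokinase alone (50 pM final) in 20mM Tris-HCl pH 8.0, 2mM CaCl2, 2mM beta-mercaptoethanol, 0.05% CHAPS; compound preincubation 30 min RT, reporter substrate 25nM final, fluorescence read after 10 min (Ex 485/Em 531).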
% is scaled to controls: 0 for no effect and ±100 for the full control effect; potency is read from the fitted curve at half-maximal effect.

Compound | activity change, negative = inhibition [%] | Potency
CSC1=NCCN1C(=O)Cc1ccc(F)cc1 | -0.64 | –
Cc1cc(C(=O)CSc2nnc(Nc3ccccc3F)s2)c(C)n1CC1CCCO1 (stereo not given) | -1.76 | –
CCOc1ccccc1C(=O)Nc1nnc(C(C)C)s1 | -0.725 | –
Cc1ccc(C(=O)C(=S)N2CCOCC2)cc1 | 2.32 | –
Cc1cccc(Nc2nc(NCc3ccco3)c3ccccc3n2)c1 | -15.7 | –
CC(C)(C)C(=O)Nc1c2c(nc3c1CCC3)CCCC2 | -1.85 | –
CC(C)Cn1c(SCC(N)=O)nnc1-c1cccc(S(=O)(=O)N2CCOCC2)c1 | 1.51 | –
Cc1ccc(S(=O)(=O)N2[C@@H](c3ccccc3F)C(C(=O)O)=CC[C@H]2c2ccc(Cl)c(Cl)c2)cc1 | 0.747 | –
O=C(Nc1ccc2c(c1)OCO2)NC1(C(F)(F)F)Oc2ccccc2O1 | -0.462 | –
O=C(CN1CCOCC1)Nc1ccc(C2CCCCC2)cc1 | -0.907 | –
COc1ccc(/C=C2\SC(=S)N(NS(=O)(=O)c3ccc(C)cc3)C2=O)c(OC)c1 | -25.7 | –
Cc1ccccc1OCc1nc2ccccc2c(=O)n1N | 1.37 | –
Cc1ccc(NS(=O)(=O)c2cccc(C(=O)OCC(=O)NCc3ccco3)c2)cc1 | – | 10 µM (active)
CCCNC(=O)NCc1ccc(N2CCCC2=O)cc1 | 0.0304 | –
O=C1COc2ccc(C(=O)COC(=O)/C=C/c3ccc(Br)o3)cc2N1 | – | 2.82 µM (active)
CS(=O)(=O)c1ccc(C(=O)Nc2nc(-c3ccco3)c(-c3ccco3)s2)cc1 | -26.3 | –
Cc1cc(N2CCC(C(=O)NC3CC3)CC2)nc(-c2ccccc2)n1 | -2.34 | –
CCC(C)(C(=O)NC1CCCCC1)N(C(=O)C1CCC(=O)N1)c1ccccc1 (stereo not given) | -1.78 | –
O=C(Nc1cccc(-c2nn[nH]n2)c1)c1ccc(Br)s1 | – | 3.98 µM (active)
CCC(C(=O)NCc1ccccc1OC)n1nc(C)n2c(cc3occc32)c1=O (stereo not given) | 0.79 | –

Compound | activity change, negative = inhibition [%] | Potency
COc1cc(-c2nc(-c3ccc4c(c3)-c3ccccc3S4(=O)=O)c(-c3ccccc3)[nH]2)cc(OC)c1O | 0.409 | –
Cn1c(=O)c(C(=O)Nc2ncccc2O)c(O)c2ccccc21 | – | 10 µM (active)
Cc1n[nH]c(C)c1S(=O)(=O)N1CCCC(C(=O)Nc2nccs2)C1 (stereo not given) | 1.87 | –
O=C1c2ccccc2C(=O)N1CCCCn1c(=O)oc2ccccc21 | 0.299 | –
O=C(COc1ccccc1)NCCSc1ccccc1 | -0.789 | –
Cc1ccc(NC(=O)CCC(=O)OC(C)C(=O)c2ccccc2)cc1 (stereo not given) | -2.47 | –
CCOc1ccc2[nH]c(=O)c(CN(CCc3ccccc3)C(=O)c3cnccn3)cc2c1 | 3.23 | –
Cc1ccccc1N=C1NC(=O)CS1 | 2.43 | –
Cc1ccc(C)c(S(=O)(=O)c2c(N)n(/N=C/c3ccco3)c3nc4ccccc4nc23)c1 | 16.7 | –
Cc1cc(C)n(C(=O)c2cccc(S(=O)(=O)N3CCCC3)c2)n1 | 5.71 | –
CCOc1ccc2[nH]c(=O)c(CN(Cc3cccs3)Cc3nnnn3C(C)(C)CC)cc2c1 | -1.12 | –
COc1ccc(-n2c(SCC(=O)N3CCN(c4ccccc4)CC3)nc3c(c2=O)SCC3)cc1 | -4.64 | –
Cc1ccc2[nH]c3c(c2c1)CN(C(=O)CN1CCSCC1)CC3 | 13.7 | –
CN(C)S(=O)(=O)c1ccc(C(=O)NCCN=C2NS(=O)(=O)c3ccccc32)cc1 | 0.218 | –
COc1cc2cc(CN(CCN3CCCC3)C(=O)Nc3ccc(F)cc3)c(=O)[nH]c2cc1OC | -2.32 | –
Cc1c2c(=O)n(-c3nc4ccccc4s3)nc-2cc(O)n1Cc1ccccc1 | – | 11.2 µM (active)
CCCn1c(C)cc(C)c(C#N)c1=O | 0.326 | –
CC(C)(C)NC(=O)CSc1nc(O)cc(=O)n1-c1ccccc1F | 7.8 | –
c1ccc(Nc2c3c(nc4ncnn24)CCC3)cc1 | 2.61 | –
CC(C)c1ccc(C2=C(O)c3ccccc3C(=O)C2=O)cc1 | 0.933 | –
